DNA FID counter = fluorescent intercalator displacement, NS3 helicase counter-screen. DNA fluorescent intercalator displacement, fluorescence. 290,000 tested, 0.17% active. inhibition, % at 7.9 µM. AID 1845; in the data active means inhibition above about 37%;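 further: 0% = vehicle and 100% = reference compound; higher means more ethidium bromide displaced from hairpin DNA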
RAD52 anneal inh = inhibitors of human RAD52 DNA annealing. recombinant RAD52 DNA annealing, FRET fluorescence. inhibition, % at 18.7 µM. 360,000 tested, 0.46% active;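 active means every replicate showing at least 50% inhibition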
miR-122 sensor = blocks miR-122 activity in Huh7 sensor cells; Huh7 miR-122 Renilla luciferase sensor, 48 h; neutral wells = 0, positive control = 100; activation (reporter increase), % at 12.5 µM; 340,000 tested, 0.3% active;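 active means mean replicate activation score at least 90 and every replicate individually at or above 90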;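 further: higher luciferase means less miR-122 activity so hits act as miR-122 inhibitors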
CendR NRP1 mod = NRP-1/CendR interaction modulation; FAM-RPARPAR peptide binding to NRP-1, fluorescence polarization; inhibition, % at 25 µM; 360,000 tested, 0.85% active; AID 602438;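 active means inhibition or corrected inhibition above about 18%, plus a signal ratio from 0.5 to 1.5, limit read from the data, passing the limit was not always enough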
RAD54 inh = blocks human RAD54 Holliday junction branch migration; FAM/BHQ fluorescence; Q92698; AID 602329; inhibition, % at 10.4 µM; 360,000 tested, 0.14% active;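 active means mean normalized replicate activity at least 40 and at least half of replicates scoring 40 or more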;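 further: 0% = median of neutral control wells and 100% = median of positive control wells; inhibitors cause a drop in the FAM fluorescence signal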
N-glyco inh = blocks N-linked glycosylation in D54 reporter cells | D54 ERlucT glycosylation luciferase reporter, 24 h; percent of 100 nM tunicamycin response | reporter increase, % at 12.5 µM | 360,000 tested, 0.23% active | AID 588692;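 active means mean luciferase reporter signal, scaled so untreated is 0 and the glycosylation-blocking control 100, at or above a set limit in every replicate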;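 further: luciferase carries N-glycosylation sites so blocking glycosylation raises the light; 0% = median of neutral control wells and 100% = median of 100 nM tunicamycin wells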
* = called active by the depositor; . = not tested or not shown; ! = a repeat was not active; [ ] = dose if it differs, or a comment. Compounds with a hit are over-represented: about 1.5% of the library has one in this group of screens.

SMILES	DNA FID counter	RAD52 anneal inh	miR-122 sensor	CendR NRP1 mod	RAD54 inh	N-glyco inh
C[C@@H]1CCCCO[C@H](CN(C)C(=O)CCC(F)(F)F)[C@H](C)CN([C@@H](C)CO)C(=O)c2cc(NS(=O)(=O)c3cccs3)ccc2O1	.	.	-2.6[16.7 µM]	.	-3.4	.
O=C(NCCN1CCOCC1)c1cc(-c2ccc(F)cc2)on1	-0.9	.	-0.9	37.9*	.	8.5
Cc1ccc(-c2ccc(C3[C@H]4CNC[C@@H]3N4C(=O)Nc3ccccc3Cl)cc2)cc1 (some centres not stated)	.	52.9*!	.	.	.	.
O=C(C[C@H]1C=C[C@H](NS(=O)(=O)c2ccccc2)[C@H](CO)O1)N1CCC(Cc2ccccc2)CC1	.	16.9	.	.	.	.
CO[C@H]1CN(C)C(=O)c2ccc(NC(=O)NC(C)C)cc2OC[C@@H](C)N(Cc2cncnc2)C[C@H]1C	.	.	2.6[16.7 µM]	.	.	.
COc1ccc(S(=O)(=O)Nc2ccc3c(c2)C(=O)N([C@@H](C)CO)C[C@@H](C)[C@@H](CN(C)C(=O)Nc2ccccc2)OCCCC[C@H](C)O3)cc1	.	.	16.5[16.7 µM]	.	-9.9	.
CO[C@@H]1CN(C)C(=O)c2ccc(NS(=O)(=O)c3cn(C)cn3)cc2OC[C@H](C)NC[C@@H]1C	.	1.5	.	.	-9.2	.
COc1ccc(NS(=O)(=O)c2csc(C(=O)N3CCCC3)c2)c(OC)c1	-11.9	-2.7	0.7	19.1*	1.7	-0.2
CC(=O)N1CCc2cc(Br)cc(S(=O)(=O)NCc3ccc(Cl)cc3)c21	-17.8	-3.8	109.8*	8.0	-4.8	0.1
CCOc1ccccc1N1CC(O)=C(c2nc3ccccc3s2)C1=N	-15.8	-16.2	100.5*	-2.5	-2.4	16.7
Cc1ccnc(NCc2cc(C)ccc2O)c1	-0.8	-4.5	211.0*	-1.7	-1.0	0.6
O=C(NNC(=O)c1cc(S(=O)(=O)N2CCOCC2)c(Cl)cc1Cl)c1ccccc1F	.	-9.6	.	17.2*	-5.5	1.6
CCc1nc2ccc(C(=O)NCCCN3CCN(c4ccc(F)cc4)CC3)cc2nc1CC	8.0	1.6	.	9.0	3.3	-3.7
O=C(NCCCn1ccnc1)c1nn2c(C(F)(F)F)cc(-c3ccc(Br)cc3)nc2c1Cl	-1.8	-2.2	.	29.7*	.	1.3
Cc1cn([C@H]2C[C@H](O)[C@@H](CCC(=O)NCCCn3ccnc3)O2)c(=O)[nH]c1=O	.	8.6	6.4	31.3*	3.6	1.0
C[C@H]1CN([C@@H](C)CO)C(=O)Cc2cc(NC(=O)Nc3cccc4ccccc34)ccc2O[C@H]1CN(C)C(=O)NC1CCCCC1	.	-0.7	15.9[16.7 µM]	.	3.5	.
O=C(C[C@H]1C=C[C@H](NC(=O)CC2CC2)[C@H](CO)O1)NCc1ccc(-c2ccccc2)cc1	.	-16.2	-3.3[16.7 µM]	.	-7.1	.
Cc1ccc(Cl)cc1NC(=O)C[n+]1ccc(Cc2ccc([N+](=O)[O-])cc2)cc1	39.7*	26.8	-20.5	10.8	.	8.7
O=C(N[C@@H]1CC[C@H](CCNC(=O)C2CCOCC2)O[C@@H]1CO)c1ccccn1	.	-12.4	.	.	6.7	.
CN1C(=O)c2cc(NC(=O)Cc3cccs3)ccc2OC[C@@H]2O[C@@H](CC(=O)NCC3CCCCC3)CC[C@@H]21	.	1.7	195.6*[16.7 µM]	.	9.9	.
Cn1c(=NC(=O)CS(=O)(=O)c2ccccc2)sc2ccccc21	.	-1.2	-10.6	-10.5	-3.7	-0.5
COc1ccccc1-c1csc(C(NC(C)=O)c2ccccc2)n1 (configuration not stated)	.	-16.1	-4.1	-2.9	-21.4	41.7*
CC(=O)N(C)C[C@H]1Oc2ncc(-c3cncnc3)cc2C(=O)N([C@@H](C)CO)C[C@H]1C	.	-0.7	-3.6[16.7 µM]	.	-1.4	.
COc1cc(-c2nc(-c3ccccc3)c(-c3cccs3)[nH]2)cc(OC)c1O	-4.3	.	0.9	-11.4	3.5	24.9
C[C@H]1CN([C@@H](C)CO)C(=O)Cc2cc(NS(=O)(=O)c3ccccc3)ccc2O[C@H]1CN(C)S(=O)(=O)c1ccc(F)cc1	.	.	-2.3[16.7 µM]	.	-0.8	.
C[n+]1cccc2c(Br)ccc([O-])c21	9.7	34.9	-0.7	25.8*	1.0	1.5
COc1ccc(-c2cnc3c(c2)C(=O)N([C@H](C)CO)C[C@H](C)[C@H](CN(C)Cc2cccnc2)O3)cc1	.	13.0	-0.1[16.7 µM]	.	-4.8	.
CC(Sc1nnc(-c2ccc(C(C)(C)C)cc2)n1C)C(N)=O (configuration not stated)	-13.5	.	4.0	23.7*	.	-1.1
